Here are results for 16 molecules from PubChem BioAssay.

A number with no mark means an inactive call. The rule behind the calls is not given here.

Pantothenate synthetase (Mycobacterium tuberculosis (strain ATCC 25618 / H37Rv)), sequence (P9WIL5 whole entry, looked up): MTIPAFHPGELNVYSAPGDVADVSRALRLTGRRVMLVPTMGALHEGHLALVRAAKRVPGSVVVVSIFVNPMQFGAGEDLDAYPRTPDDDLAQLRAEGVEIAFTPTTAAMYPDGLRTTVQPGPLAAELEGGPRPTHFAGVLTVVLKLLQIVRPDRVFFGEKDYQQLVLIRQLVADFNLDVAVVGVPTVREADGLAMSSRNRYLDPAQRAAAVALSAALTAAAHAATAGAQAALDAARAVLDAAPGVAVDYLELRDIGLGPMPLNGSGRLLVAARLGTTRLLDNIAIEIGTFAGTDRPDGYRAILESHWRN

This test concerns the target Pantothenate synthetase (Mycobacterium tuberculosis (strain ATCC 25618 / H37Rv)) (UniProt P9WIL5). The test is described as follows: Coupled enzyme confirmation of inhibitors against recombinant Mtb PanC (AID 375).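 Note: 0% = full reaction with vehicle and 100% = no enzyme background.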 Conditions: coupled enzyme assay; at 10 µM, stronger effect = higher value.
For `COc1ccc2c(c1)CCc1c(C(=O)N3CC4(C)CC3CC(C)(C)C4)noc1-2` (stereo unspecified), the inhibition was 0%.

Turning to `O=C(CN1C(=O)c2ccccc2C1=O)Nc1ccc(S(=O)(=O)NCC2CCCO2)cc1` (stereo unspecified), the inhibition was 0%.

Take `CN(c1ccccc1C(N)=O)S(=O)(=O)c1ccccc1`: the inhibition is 10%.

On to `COCCNS(=O)(=O)c1cc(F)ccc1OC`, for which the inhibition was 0%.

Turning to `CCN(CCNC(=O)C1CCN(S(=O)(=O)c2cccc3cccnc23)CC1)c1ccccc1`, the inhibition was 1%.

Consider `O=C(c1ccco1)N1CCN(c2ccc(Cl)cc2)CC1`, for which the inhibition is 5%.

`CCC(c1nnnn1CCOC)N(Cc1ccc(C)cc1)Cc1cc2cc(OC)ccc2[nH]c1=O` (stereo unspecified): the inhibition was 0%.

For `COc1cccc(NC(=O)N2CCCC2C(=O)Nc2ccc3c(c2)OCO3)c1` (stereo unspecified), the inhibition was 4%.

On to `O=C(Cn1nnc(-c2ccncc2)n1)Nc1ccc2c(c1)CCC2`, for which the inhibition was 0%.

As to `Cc1ccc(-c2nnc3ccc(SCC(=O)NCc4ccco4)nn23)cc1`, the inhibition is 0%.

`Cc1ccc(CCNC(=O)C2CCC(=O)N2C2CCCC2)cc1` (stereo unspecified): the inhibition was 0%.

Consider `CCOC(=O)Cc1nnc(Nc2cccc(O)c2)c2ccccc12`, for which the inhibition is 9%.

Take `COc1ccccc1CN(Cc1nc2ccccc2c(=O)[nH]1)C(=O)Nc1ccccc1`: the inhibition is 0%.

On to `Cc1cc(Br)c(S(=O)(=O)n2nnc3ccccc32)cc1C`, for which the inhibition is 2%.

Consider `Cc1ccc(-n2c(-c3ccncc3)nnc2-c2cccs2)cc1`, for which the inhibition was 1%.

Take `CC1CCN(CCCNC(=O)c2cn(C)c3ccc(S(=O)(=O)N4CCCC4)cc3c2=O)CC1`: the inhibition is 0%.
